In PubChem BioAssay (Tox21):
Inconclusive results are not listed. Active and inactive are the calls of the source. The call rests on the fitted dose curve.
On the % scale 0 is the no-effect control and ±100 the full control effect; potency means the concentration at half of the fitted maximal effect.

Test: qHTS assay to identify small molecule agonists of the progesterone receptor (PR) signaling pathway - cell viability counter screen (AID 1346799); further: nearly all actives have a fitted effect of over 45% in size
Conditions: PR-UAS-bla HEK293T viability, CellTiter-Glo luminescence, 16 h; series mostly up to 92.4 µM; activity change, negative = cytotoxicity: at the top concentration
Text: National Center for Advancing Translational Sciences [NCATS]
NIH Chemical Genomics Center [NCGC]
U.S. Environmental Protection Agency [EPA]
National Institutes of Environmental Health Sciences [NIEHS]
National Toxicology Program [NTP]
U.S. Food and Drug Administration [FDA]
Progesterone receptor (PR), a nuclear hormone receptor, plays an important role in development, metabolic homeostasis and reproduction. It is activated by the steroid hormone progesterone. Endocrine disrupting chemicals (EDCs) and their interactions with steroid hormone receptors like PR causes disruption of normal endocrine function. To identify the compounds that stimulate PR signaling, a PR-UAS-bla GripTite cell line i.e. PR-UAS-bla HEK293T (Invitrogen, Carlsbad, CA, USA) containing a beta-lactamase reporter gene under the control of an UAS response element was used to screen Tox21 10K compound library. The cytotoxicity of the Tox21 compound library against the PR-bla cell line was tested in parallel by measuring the cell viability using CellTiter-Glo assay in the same wells.
Tox21 Assay Protocol Summary:
PR-UAS-bla HEK293T cells were dispensed at 3,000 cells/5 uL of assay medium containing 2% charcoal stripped FBS per well into black wall/clear-bottom 1536-well plates using a Multidrop Combi (ThermoFisher Scientific, Waltham, MA) dispenser. After the assay plates were incubated at a 37C and 5% CO2 for 6 hr, 23 nL of compounds dissolved in DMSO, positive controls or DMSO only was transferred to the assay plate by a Pintool station (Kalypsys, San Diego, CA). The plates were incubated at 37C and 5% CO2 for 16 hr. Then 1 uL of LiveBLAzer B/G FRET substrate was added using a Flying Reagent Dispenser (FRD, Aurora Discovery, San Diego, CA), the plates were incubated at room temperature for 2 hours, and fluorescence intensity was measured by an Envision plate reader (PerkinElmer, Shelton, CT). For cell viability readout that measures cytotoxicity, 4 uL/well of CellTiter-Glo reagent was added into the assay plates using a FRD. After 30 min incubation at room temperature, the luminescence intensity in the plates was measured using a ViewLux (PerkinElmer) plate reader.
For `C[C@H](CCC(=O)O)[C@H]1CC[C@H]2[C@@H]3[C@H](O)C[C@@H]4C[C@H](O)CC[C@]4(C)[C@H]3CC[C@]12C`, the “activity change, negative = cytotoxicity” value was -3.02% (inactive). For `N#CCc1cccc(C(F)(F)F)c1`, the “activity change, negative = cytotoxicity” value was -10.3% (inactive). For `N=C(N=C(N)N)N1CCOCC1`, the “activity change, negative = cytotoxicity” value was 7.4% [at 42.5 µM] (inactive). In the case of `O=S1(=O)N=C(O)c2ccccc21`, the “activity change, negative = cytotoxicity” value is reported as -3.47% [at 42.5 µM] (inactive). In the case of `NCCCOCCOCCOCCCN`, the Potency is reported as 8.63 µM (active). With `NCCCN(CCO)CCO` the “activity change, negative = cytotoxicity” value was -9.25% (inactive). For `N#CCCNCCC#N`, the “activity change, negative = cytotoxicity” value was 0.406% (inactive). In the case of `CC1(C)[C@H]2CC[C@]1(C)[C@H](O)C2`, the “activity change, negative = cytotoxicity” value is reported as 8.3% (inactive). With `CC(C)c1ccc2c(C(C)C)cc(C(C)C)c(S(=O)(=O)O)c2c1` the “activity change, negative = cytotoxicity” value was -20.7% (inactive). In the case of `CC(C)c1ccccc1C(C)C`, the “activity change, negative = cytotoxicity” value is reported as 5.13% (inactive). For `O=C(Cl)c1c(Cl)cccc1Cl`, the “activity change, negative = cytotoxicity” value was -20.9% (inactive). For `CCOC(=O)C1=NN(c2ccccc2)C(=O)C1`, the “activity change, negative = cytotoxicity” value was -5.02% (inactive). For `N#Cc1cc2ccccc2c2ccccc12`, the “activity change, negative = cytotoxicity” value was 5.38% (inactive). With `C=C(C)C(=O)OC(C)C` the “activity change, negative = cytotoxicity” value was -6.41% (inactive). In the case of `C[C@@H](C1=C(CCN(C)C)Cc2ccccc21)c1ccccn1`, the “activity change, negative = cytotoxicity” value is reported as -10.9% [at 42.5 µM] (inactive). For `CC1=CCC(C(C)C)C=C1` (stereo not given), the “activity change, negative = cytotoxicity” value was -11.9% (inactive). In the case of `CCCC[C@H]1CN(CC2CCOCC2)C(=O)OC12CCN(C1(C)CCN(C(=O)c3c(C)ncnc3C)CC1)CC2`, the “activity change, negative = cytotoxicity” value is reported as -6.84% (inactive). For `O=C(O)c1cccc(N(Cc2cccnc2)c2ccc(OC(F)F)c(OC(F)F)c2)c1`, the “activity change, negative = cytotoxicity” value was -4.67% (inactive). In the case of `CCOC(=O)CC(=O)c1cc(F)c(Cl)nc1Cl`, the “activity change, negative = cytotoxicity” value is reported as 6.48% (inactive). With `C=CCCCCCC` the “activity change, negative = cytotoxicity” value was -13.5% (inactive). For `OCCC1CCCCN1` (stereo not given), the “activity change, negative = cytotoxicity” value was 4.44% (inactive). In the case of `CC(=O)Nc1ccc(/C=N/NC(N)=S)cc1`, the “activity change, negative = cytotoxicity” value is reported as -2.82% [at 42.5 µM] (inactive). For `Cc1cc(CC(=O)O)c(C)n1-c1ccc(Cl)cc1`, the “activity change, negative = cytotoxicity” value was -14.2% [at 42.5 µM] (inactive). With `Nc1nc(N)c2nc(CNc3ccc(C(=O)N[C@@H](CCC(=O)O)C(=O)O)cc3)cnc2n1` the “activity change, negative = cytotoxicity” value was -26.5% (inactive). For `Cc1ccccc1N=Nc1ccc(N=Nc2c(O)ccc3ccccc23)c(C)c1`, the “activity change, negative = cytotoxicity” value was 2.54% [at 42.5 µM] (inactive). In the case of `CCCCc1cc2ccccc2c(OCCN(C)C)n1`, the “activity change, negative = cytotoxicity” value is reported as -13.8% [at 42.5 µM] (inactive). For `NCc1ccccc1`, the “activity change, negative = cytotoxicity” value was -1.22% (inactive). With `OC(CCN1CCCCC1)(c1ccccc1)C1CCCCC1` (stereo not given) the “activity change, negative = cytotoxicity” value was -8.72% [at 42.5 µM] (inactive). For `CCOc1ccc(NC(=O)CC(C)=O)cc1`, the “activity change, negative = cytotoxicity” value was -12% (inactive). In the case of `CC1=CC(=O)/C(=C(/C)O)C(=O)O1`, the “activity change, negative = cytotoxicity” value is reported as 2.25% (inactive). With `Cc1ccc2c(ccc3ccccc32)c1` the “activity change, negative = cytotoxicity” value was 4.81% (inactive). For `CC(C)CCCCCCOC(=O)c1ccc(C(=O)OCCCCCCC(C)C)c(C(=O)OCCCCCCC(C)C)c1`, the “activity change, negative = cytotoxicity” value was -17.9% (inactive). With `COCCOCCOCCOCCOC` the Potency was 21.7 µM (active). For `C1=Cc2ccccc2C1`, the “activity change, negative = cytotoxicity” value was 1.4% (inactive). In the case of `CNS(=O)(=O)Cc1ccc2[nH]cc(CCN(C)C)c2c1`, the “activity change, negative = cytotoxicity” value is reported as -5.01% [at 42.5 µM] (inactive). In the case of `CC(C)CC=O`, the “activity change, negative = cytotoxicity” value is reported as -9.91% (inactive). With `CC/C(=C\C(=N/O)C(N)=O)C(C)[N+](=O)[O-]` (stereo not given) the “activity change, negative = cytotoxicity” value was -35.8% (inactive). With `COc1cc(C(C)(C)C)c(O)c(C(C)(C)C)c1` the “activity change, negative = cytotoxicity” value was -6.5% (inactive). In the case of `CC(=O)O[C@H]1C[C@@H]2CC[C@@H]3[C@H](CC[C@@]4(C)[C@H]3C[C@H]([N+]3(C)CCCCC3)[C@@H]4OC(C)=O)[C@@]2(C)C[C@@H]1N1CCCCC1`, the “activity change, negative = cytotoxicity” value is reported as 24.8% [at 42.5 µM] (inactive). For `C1CCC2OC2C1` (stereo not given), the “activity change, negative = cytotoxicity” value was -18.5% (inactive).
